Inconclusive results are not listed. Unless noted, calls come from the whole dose curve.
How the values were obtained:
[1] = Cell Viability - BJ (AID 421); conditions: BJ fibroblast viability, qHTS;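 note: cells exposed to compound for 40 hours at 37 °C before readout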
Source text: NIH Chemical Genomics Center [NCGC]
NIH Molecular Libraries Screening Centers Network [MLSCN]
National Institutes of Environmental Health Sciences [NIEHS]
National Toxicology Program [NTP]
We have developed a 1536-well cell-based assay for quantitative high throughput screening (qHTS) against a number of cell lines to determine in vitro cytotoxicity of small molecules. This particular assay uses the BJ cell line from ATCC which is derived from normal human foreskin fibroblasts.
NCGC Assay Protocol Summary:
The CellTiter-Glo luminescent cell viability assay (Promega) is a homogeneous method to measure the number of viable cells in culture. The end point readout of this assay is based on quantitation of intracellular ATP, an indicator of metabolic activity, using the luciferase reaction. […]
Using the CellTiter-Glo luminescent cell viability assay, the amount of cellular ATP was measured in the BJ cell line with complete culture medium following compound treatment for 40 hours. […] Library compounds were measured for their ability to cause acute toxicity in the cell line, as reflected by a decrease in intracellular ATP levels, in a concentration-dependent manner. […] AC50 values were determined from concentration-response data modeled with the standard Hill equation. […]
8. Detection; Luminescence; Viewlux plate reader […]

[2] = Cell Viability - Jurkat (AID 426;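 active = dose-dependent loss of cell ATP signal giving a full or clear fitted curve, ranked by lower potency value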;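 note: cells exposed to compound for 40 hours at 37 °C before ATP read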); conditions: qHTS
How it was run: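 Cytotoxicity was scored as loss of cellular ATP, measured by luciferase-based luminescence, in Jurkat clone E6-1 cells after 40 h compound treatment; tamoxifen and doxorubicin served as positive controls.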

[3] = Cell Viability - Hek293 (AID 427;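 active = compounds whose dose-response curve shows a full or clear partial loss of cell viability, called from curve shape rather than a numeric limit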;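 note: cells exposed to compound for 40 hours at 37 °C before reading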); conditions: qHTS
How it was run: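 AC50 values derive from Hill-modelled concentration-response of ATP-based luminescence, normalized between DMSO-only and 100 uM tamoxifen controls. Cells were exposed in complete culture medium for 40 hr at 37 °C before detection.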

[4] = Cell Viability - HepG2 (AID 433); conditions: qHTS;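 note: potency for ATP loss meaning cytotoxicity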
How it was run: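 HepG2 hepatocellular carcinoma cells (1500/well) were treated with compounds for 40 h at 37 °C in complete medium; intracellular ATP was read by CellTiter-Glo luminescence. Data were normalized to DMSO and 100 uM tamoxifen, and AC50 came from Hill fits.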

[5] = Cell Viability - MRC5 (AID 434); conditions: MRC5 lung fibroblast viability, qHTS;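 note: potency reflects cytotoxicity seen as loss of intracellular ATP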
How it was run: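 Decrease in intracellular ATP, quantified by luciferase light output, reflects compound toxicity toward MRC5 cells exposed for 40 hr in complete culture medium. Concentration-response curves, scaled between DMSO and 100 uM tamoxifen, gave AC50 values.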

[6] = Cell Viability - SK-N-SH (AID 435); conditions: SK-N-SH neuroblastoma cell viability qHTS;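 note: compound exposure lasted 40 h at 37 °C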
How it was run: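 SK-N-SH human neuroblastoma cells (1500/well) were exposed to compounds in complete medium for 40 h at 37 °C, and intracellular ATP was then measured by CellTiter-Glo luminescence. AC50 was taken from Hill fits, normalized to DMSO and 100 uM tamoxifen.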

Measured: Potency
Potency is the fitted concentration of half-maximal effect.

C[C@@H]1C[C@H]2[C@@H]3CCC4=CC(=O)C=C[C@]4(C)[C@@]3(F)[C@@H](O)C[C@]2(C)[C@@]1(O)C(=O)CO
inactive: [1] > 92 µM | [2] > 92 µM | [3] > 92 µM | [4] > 92 µM | [5] > 92 µM | [6] > 92 µM
